Bioassay records from PubChem.
KB-3-1 cytotox: qHTS assay for MDR1-selective chemotherapeutics: Primary screen using the parental adenocarcinoma cell KB-3-1; KB-3-1 viability, CellTiter-Glo ATP luminescence, 72 h; 400,000 compounds, 1.4% hits; Potency, µM (highest dose often 46.1 µM), hits mostly cytotoxic; AID 1347075, 2019; also: nearly all actives have a fitted effect of over 60% in size
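Parental KB-3-1 viability, qHTS format: 72 h compound exposure, 37 °C; CellTiter-Glo; media-only wells and DMSO plates as controls; concentration-effect fits on corrected data.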
HT1080NT lethal: qHTS for induction of synthetic lethality in tumor cells producing 2HG: qHTS for the HT-1080-NT fibrosarcoma cell line; 360,000 compounds, 1.6% hits; AID 686970, 2013; HT-1080-NT fibrosarcoma viability, CellTiter-Glo ATP luminescence, 48 h; Potency, µM (top dose mostly 46.1 µM), for the others: at the top dose activity, negative = less viability, hits mostly cytotoxic;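 also: NT is the 2HG producing partner of a matched IDH1 knockdown line; 0% = DMSO-treated cells and -100% = media-only wells without cells; nearly all actives have a fitted effect of over 55% in size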
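Read-out is CellTiter-Glo luminescence after 10 minutes at room temperature, following 48 hours' compound treatment of HT-1080-NT cells (750 cells/well, RPMI, 5% FBS, 37 degrees C).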
TDP1 cell noCPT: qHTS for Inhibitors of human tyrosyl-DNA phosphodiesterase 1 (TDP1): qHTS in cells in absence of CPT; AID 686978, 2013; DT40 Tdp1-/- hTDP1 cells, no CPT, ATP luminescence, 48 h; 420,000 compounds, 15% hits; Potency, µM (top dose mostly 46.2 µM), inactives show at the highest dose activity change, negative = growth inhibition, actives largely listed as inhibitors; also: nearly all actives have a fitted effect of over 55% in size
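Cells were dispensed at 400 per well, compounds added by pin tool, plates incubated ≥48 hr at 37 °C, then CellTiter-Glo added for 30 min at room temperature before luminescence reading. Line: DT40 Tdp1-/- complemented with hTDP1; camptothecin omitted.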
KB-V1 MDR tox: qHTS assay for MDR1-selective chemotherapeutics: Primary screen using the drug-selected MDR subline cells KB-V1; KB-V1 MDR cells viability, CellTiter-Glo, 72 h; Potency, µM (highest dose often 46.1 µM), actives largely listed as cytotoxic; 400,000 compounds, 3.4% hits; AID 1347076, 2019; also: nearly all actives have a fitted effect of over 60% in size
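Cytotoxicity toward P-gp-expressing KB-V1 cells was determined as loss of CellTiter-Glo luminescence after 72 h at 37 degrees C. Compounds were tested in quantitative HTS format across a concentration range, with curves fitted to normalized data.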
DT40 TDP1 CPT: qHTS for Inhibitors of human tyrosyl-DNA phosphodiesterase 1 (TDP1): qHTS in cells in presence of CPT. AID 686979, 2013. Potency, µM (titrated, usually from 46.2 µM), for inactives: top-dose activity change, negative = growth inhibition, hits mostly inhibitors. 420,000 compounds, 12% hits. chicken DT40 Tdp1-/-;hTDP1 cells + 20 nM CPT, ATP luminescence, 48 h; also: nearly all actives have a fitted effect of over 55% in size
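Chicken DT40 Tdp1-/- cells stably complemented with human TDP1 were seeded at 400 cells/well in medium containing 20 nM camptothecin, exposed to pin-transferred compounds, and grown at 37 °C for at least 48 hr. Viability was read as ATP luminescence.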
HT1080 IDH1KD tx: qHTS for induction of synthetic lethality in tumor cells producing 2HG: qHTS for the HT-1080-IDH1KD cell line; HT-1080 IDH1 knockdown viability, ATP luminescence, 48 h; 360,000 compounds, 2% hits; Potency, µM (series often up to 46.1 µM), without a hit: at the top dose activity, negative = toxicity, most hits filed as cytotoxic;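 also: 0% = DMSO wells and -100% = cell-free medium wells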
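Knockdown cells (IDH1KD HT-1080) received compounds 2 h after plating at 750 cells/well and were kept 48 h at 37 °C in 5% FBS RPMI. A CellTiter-Glo luminescence read gave % activity for curve fitting.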
* = called active by the depositor; i = inactive; ? = inconclusive; . = no result shown; [ ] = another dose, or the depositor's remark. Rows were chosen to be rich in hits. Some 19% of all compounds tested hit in one or more screens of this group. Calls follow the shape of the dose curve; as a rule, active = well fitted curve in the direction sought with a large enough effect; inconclusive = small, poorly fitted or top-dose-only effect, or another doubt; inactive = no such curve, though single readings can be large; an effect the other way counts as inactive or inconclusive. Unless noted, % is scaled to controls: 0 for no effect and ±100 for the full control effect; potency is read from the fitted curve at half-maximal effect.

SMILES | KB-3-1 cytotox | HT1080NT lethal | TDP1 cell noCPT | KB-V1 MDR tox | DT40 TDP1 CPT | HT1080 IDH1KD tx
CC1(C(=O)NS(=O)(=O)c2cccs2)CCN1C(=O)Cc1ccc(Cl)cc1Cl (stereo not drawn) | i | 5.8% | -1.3% | i | -9.7% | -5.5%
Cc1ccc([C@@H]2C[C@H]3[C@@H](CN2S(=O)(=O)c2ccc(Cl)cc2)C(=O)C[C@@H](c2ccc(Cl)cc2)N3S(=O)(=O)c2ccccc2C)cc1 | i | 11.3% | ? | i | -21.3% | 3.7%
CCN(CC)S(=O)(=O)c1ccc2c(c1)N(CC(=O)N1CCCC1)C(=O)CO2 | i | -3.9% | -7.6% | i | -4.2% | -0.6%
CCOCCCN(C)C1CCN(S(=O)(=O)c2csc(C(N)=O)c2)CC1 | i | 25.7% | -6.7% | ? | 2.1% | 7.8%
CC(Nc1nc(=S)nc(Nc2ccc(F)cc2)[nH]1)c1ccccc1 (stereo not drawn) | i | -5.7% | ? | i | 20.6µM* | -20.1%
c1ccc(CCn2c(C3CC3)nc3ccccc32)cc1 | i | ? | 25.9µM* | 20.6µM* | ? | 3.2%
COc1cccc(NC(=O)C2CCN(S(=O)(=O)c3ccc4c(c3)CC(C)N4C(C)=O)CC2)c1 (stereo not drawn) | i | 1.4% | ? | i | 14.6µM* | -3.9%
OC(CN1CCN(c2ccccc2)CC1)Cn1c2ccccc2c2ccccc21 (stereo not drawn) | ? | 6.1% | 13µM* | i | 18.4µM* | 0.4%
O=C(O)/C=C/C(=O)N(Cc1ccccc1)Cc1ccco1 | i | 5.1% | 18.5% | i | 16.6% | 1.5%
COC(=O)Cc1c(C)c2ccc(OCC(=O)N3CCCC3)c(C)c2oc1=O | . | 11.5% | -20.2% | . | ? | -0.4%
O=C(CCc1nc2sc3c(c2c(=O)[nH]1)CCCC3)Nc1ccccc1Cl | i | 13.4% | ? | i | ? | 5.6%
COc1ccccc1CC(=O)Nc1ccc2nc(Nc3cccc(C(F)(F)F)c3)cc(C)c2c1 | ? | . | 5.8µM* | ? | 7.31µM* | .
NNc1nc(-c2ccccc2)cc(-c2ccccc2)n1 | ? | -19.8% | ? | i | 16.4µM* | ?
COc1ccc(-c2nc3cnc(OC)nc3n(-c3ccc(OC)cc3)c2=O)cc1 | . | . | 0.92µM* | . | 1.3µM* | .
CC(=O)N1c2ccc(S(=O)(=O)NCC3CCC(C(=O)Nc4cccc(C)c4C)CC3)cc2CC1C (stereo not drawn) | . | . | 20.6µM* | . | ? | .
CC(=O)c1ccc(NC(=O)Nc2ccc(S(=O)(=O)N3CCCC3)cc2)cc1 | . | -1.2% | 14.6µM* | . | ? | -1.0%
CCN1CCN(C(=O)/C=C/c2ccc(C)o2)CC1 | i | 14.8% | 6.1% | ? | 11.4% | 8.3%
COc1ccc(-c2nc3ccc(Br)cn3c2Cc2cccc(F)c2)cc1OC | i | -26.8% | ? | i | ? | -20.3%
CCOC(=O)N1CCC(NC(=O)c2cnn(-c3ccc(C)cc3)c2C2CCN(C(=O)OC(C)(C)C)CC2)CC1 | i | . | ? | ? | 20.6µM* | .
COc1ccc(Cl)c(-c2cc(C(=O)Nc3ccccc3)[nH]n2)c1 | i | ? | 16.4µM* | i | 23.1µM* | -19.6%
CCOc1ccc(/C=C/C(=O)N(C)CC(=O)Nc2cccc(F)c2)cc1OCC | i | ? | -4.9% | i | 10.2% | -29.5%
CN(C)CCCNc1nc(-c2ccccc2)nc2ccccc12 | i | -25.3% | -15.5% | i | 27.3% | ?
COc1ccc(N2C(=O)C(CN3CCCCC3)C2c2ccccc2)cc1 (stereo not drawn) | i | 3.9% | 13µM* | i | ? | -2.1%
Cc1nonc1CC(=O)N1CCCC(C(=O)c2ccc(Cl)cc2)C1 (stereo not drawn) | i | -0.5% | ? | i | ? | 12.4%
O=c1cc(/C=C/c2ccc([N+](=O)[O-])cc2)c2ccccc2[nH]1 | i | . | -6.3% | i | -19.5% | .
SMILES | KB-3-1 cytotox | HT1080NT lethal | TDP1 cell noCPT | KB-V1 MDR tox | DT40 TDP1 CPT | HT1080 IDH1KD tx
Cc1ccccc1C(=O)NC1CCN(Cc2ccccc2)CC1 | i | 3.5% | 0.6% | i | -0.3% | -1.4%
COc1cc(O)c(C(CCN2CCCCC2)c2cc(OC)c(OC)c(OC)c2)c(OC)c1 (stereo not drawn) | i | 0.3% | -23.9% | i | ? | -8.8%
CCCCC1(C)Cc2ccccc2C(=S)N1 (stereo not drawn) | i | -2.6% | ? | ? | 23.1µM* | 1.1%
COCCn1c(=O)c(-c2ccccc2)nc2cnc(Nc3ccccc3)nc21 | . | . | -9.9% | . | 12.2% | .
O=C(Nc1nc(-c2ccccc2)cs1)C1COc2ccccc2O1 (stereo not drawn) | i | -13.6% | ? | i | -5.3% | -10.9%
O=C(/C=C/c1cccc([N+](=O)[O-])c1)NC(=S)Nc1cccc(NC(=O)c2ccccc2Cl)c1 | 16.4µM* | ? | 13µM* | ? | 14.6µM* | ?
Cc1c(Cl)cccc1N=C1SCCN1C(=O)CN1C(=O)NC2(CCCC2)C1=O | i | -11.3% | 18.4µM* | i | ? | ?
N=c1sccn1CC(=O)Nc1cccc(Oc2ccccc2)c1 | i | ? | 22.4µM* | i | ? | ?
O=S(=O)(Nc1ccccc1N1CCOCC1)c1c(F)cc(F)cc1Br | i | 4.8% | -31.4% | ? | -16.5% | 11.8%
CC(C)(C)c1ccc(-c2n[nH]c(=S)n2CC2CCCO2)cc1 (stereo not drawn) | i | 3.5% | 16.4µM* | i | ? | 14.7%
O=C(O)C1CCCN1C(=O)C1CCN(S(=O)(=O)c2cccc(C(F)(F)F)c2)CC1 (stereo not drawn) | i | 2.6% | -4.9% | i | -2.0% | 11.2%
